# Assay results published in PubChem BioAssay.
# Calls of active or inactive are those of the source.
# Experiments:
# [1] = binders of probe aFSTL3 on microarray, primary screen, stem cell growth factor project, biochemical, small-molecule microarray, fluorescence 635/667 (AID 1064); details: higher = more signal;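 note: measures binding of the biotinylated anti-FSTL3 antibody to printed compounds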
# [2] = binders from COS7 lysate, DM2A8 probe, primary screen, torsin A project, cell lysate, small-molecule microarray, fluorescence 635/667 (AID 1065); details: higher = more signal, COS7 lysate expressing mutant human TOR1A
# [3] = binders of probe aFGF2 on microarray, primary screen, stem cell growth factor project, biochemical, small-molecule microarray, fluorescence 635/667 (AID 1067); details: higher = more signal;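 note: measures binding of biotinylated aFGF2 protein to printed compounds on slides; z-score merges feature fluorescence and signal-to-noise across triplicate slides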
# [4] = binders of probe aFGF10 on microarray, primary screen, stem cell growth factor project, biochemical, small-molecule microarray, fluorescence 635/667 (AID 1071); details: higher = more signal;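 note: score merges 667 nm spot intensity and signal to noise from triplicate slides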
# [5] = molecular target: Neurogenic locus notch homolog protein 2 (Homo sapiens) (UniProt Q04721); assay: Notch2 binders on small-molecule microarrays, primary screen, biochemical, small-molecule microarray, 635 nm fluorescence, stem cell growth factors (AID 1073); details: Notch2 binding, higher = more signal
# [6] = molecular target: Pro-neuregulin-1, membrane-bound isoform (Homo sapiens) (UniProt Q02297); assay: NRG1 binders on small-molecule microarrays, primary screen, psychiatric disease protein project, biochemical, small-molecule microarray, fluorescence 635/667 (AID 1075); details: NRG1 binding, 635 nm fluorescence, higher = more signal;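 note: score combines 667 nm spot fluorescence with signal to noise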
# [7] = system: Neuregulin-1 EGF-like domain; assay: binders of neuregulin-1 EGF-like domain, primary screen, biochemical, small-molecule microarray, 635 nm fluorescence (AID 1081); details: small-molecule microarray binding, higher = more signal;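 note: binding of the protein to compounds printed on small-molecule microarray slides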
# [8] = FRG1 promoter luciferase signal modulators, primary screen, FRG1 inhibition for FSHD, cell-based, C2C12 myotubes, firefly/Renilla luciferase, luminescence (AID 1084); details: higher = more signal, called active from +8 up or from −8 down
# [9] = binders of probe aFST on microarray, primary screen, stem cell growth factor project, biochemical, small-molecule microarray, fluorescence 635/667 (AID 1086); details: higher = more signal;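 note: score merges 667 nm fluorescence with signal-to-noise of each printed compound spot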
# [10] = binders of probe aHhip on microarray, primary screen, stem cell growth factor project, biochemical, small-molecule microarray, fluorescence 635/667 (AID 1087); details: higher = more signal;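 note: score merges spot fluorescence at 667nm with spot signal to noise ratio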
# [11] = system: PRMT1 (protein arginine N-methyltransferase 1); assay: PRMT1 binders on small-molecule microarrays, primary screen, biochemical, small-molecule microarray, 635 nm fluorescence (AID 1088); details: small-molecule microarray binding, higher = more signal;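 note: binding of Prmt1 protein to compounds spotted on small-molecule microarray slides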
# [12] = yeast growth modulation, basal conditions, primary screen, YJM789 clinical isolate, OD600, 24 h (AID 1089);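 note: growth of clinical yeast isolate S. cerevisiae YJM 789 seeded 1000 cells per well; test concentration not given here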; details: S. cerevisiae YJM789 growth, higher = more signal, called active from +8 up or from −8 down
# [13] = fission yeast growth modulation, primary screen, strain 972, OD600, 24 h, no modulator (AID 1090);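 note: basal condition with compound alone and no growth modifier present; test concentration not given here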; details: S. pombe 972 growth, higher = more signal, called active from +8 up or from −8 down
# [14] = S. cerevisiae growth modulation with rapamycin, primary screen, strain BY4716, OD600, 96 h (AID 1091); details: higher = more signal, called active from +8 up or from −8 down; note: test concentration not given here
# [15] = molecular target: Torsin-1A-interacting protein 2 (Homo sapiens) (UniProt Q8NFQ8); assay: LULL1 binders on small-molecule microarray, primary screen, cell lysate, human LULL1 lysate, 635/667 nm fluorescence (AID 1092); details: hLULL1 lysate binding, 635 nm fluorescence, higher = more signal;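 note: probe is lysate of COS7 cells overexpressing human LULL1; score merges per-feature 667 nm fluorescence with signal-to-noise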
# [16] = E. coli growth modulation, two-sided OD650, primary screen, E. coli filamentation project, strain DRC41, 24 h (AID 1093); details: OD650, 24 h, higher = more signal, called active from +8 up or from −8 down;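 note: MC1000 strain lacking acrAB efflux and sulA so SOS filamentation is blocked; test concentration not given here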
# [17] = small-molecule microarray binders of probe aLefty2, primary screen, biochemical, biotinylated probe, 635/667 nm fluorescence (AID 1094); details: higher = more signal;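 note: score merges spot fluorescence near 667 nm with spot signal-to-noise ratio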
# [18] = system: Noggin (protein binding on small-molecule microarray); assay: Noggin binders on small-molecule microarray, primary screen, biochemical, 635/667 nm fluorescence (AID 1095); details: 635 nm fluorescence, higher = more signal;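 note: score merges 667 nm feature fluorescence with signal to noise over triplicate slides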
# [19] = molecular target: Neurogenic locus notch homolog protein 3 (Homo sapiens) (UniProt Q9UM47); assay: NOTCH3 binders on small-molecule microarray, primary screen, biochemical, 635/667 nm fluorescence (AID 1096); details: NOTCH3 binding, 635 nm fluorescence, higher = more signal
# [20] = small-molecule microarray binders of probe aEGFR, primary screen, biochemical, biotinylated probe, 635/667 nm fluorescence (AID 1097); details: higher = more signal;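 note: probe is a biotinylated anti-EGFR antibody binding compounds printed on slides; score combines fluorescence near 667 nm and signal to noise of each spot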
# Chain of Pro-neuregulin-1, membrane-bound isoform (Homo sapiens) (Q02297 whole entry, looked up, the tested form may be a part, canonical isoform): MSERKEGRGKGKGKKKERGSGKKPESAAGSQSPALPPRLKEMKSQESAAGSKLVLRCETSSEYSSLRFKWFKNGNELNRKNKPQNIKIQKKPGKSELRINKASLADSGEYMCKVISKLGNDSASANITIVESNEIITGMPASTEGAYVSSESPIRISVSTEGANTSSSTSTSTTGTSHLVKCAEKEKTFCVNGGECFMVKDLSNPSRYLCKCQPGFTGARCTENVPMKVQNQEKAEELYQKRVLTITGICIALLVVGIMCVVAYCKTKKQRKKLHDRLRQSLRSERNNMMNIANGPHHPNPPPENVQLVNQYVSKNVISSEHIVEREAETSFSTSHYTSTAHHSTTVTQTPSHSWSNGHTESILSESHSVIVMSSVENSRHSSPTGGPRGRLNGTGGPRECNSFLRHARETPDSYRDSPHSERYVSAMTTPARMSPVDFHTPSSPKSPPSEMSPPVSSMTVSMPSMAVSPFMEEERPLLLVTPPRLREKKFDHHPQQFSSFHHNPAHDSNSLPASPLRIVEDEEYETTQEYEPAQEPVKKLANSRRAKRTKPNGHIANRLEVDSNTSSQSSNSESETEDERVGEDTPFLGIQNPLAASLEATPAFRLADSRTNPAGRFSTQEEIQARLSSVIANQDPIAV
# Chain of Neurogenic locus notch homolog protein 2 (Homo sapiens) (Q04721 whole entry, looked up, canonical isoform): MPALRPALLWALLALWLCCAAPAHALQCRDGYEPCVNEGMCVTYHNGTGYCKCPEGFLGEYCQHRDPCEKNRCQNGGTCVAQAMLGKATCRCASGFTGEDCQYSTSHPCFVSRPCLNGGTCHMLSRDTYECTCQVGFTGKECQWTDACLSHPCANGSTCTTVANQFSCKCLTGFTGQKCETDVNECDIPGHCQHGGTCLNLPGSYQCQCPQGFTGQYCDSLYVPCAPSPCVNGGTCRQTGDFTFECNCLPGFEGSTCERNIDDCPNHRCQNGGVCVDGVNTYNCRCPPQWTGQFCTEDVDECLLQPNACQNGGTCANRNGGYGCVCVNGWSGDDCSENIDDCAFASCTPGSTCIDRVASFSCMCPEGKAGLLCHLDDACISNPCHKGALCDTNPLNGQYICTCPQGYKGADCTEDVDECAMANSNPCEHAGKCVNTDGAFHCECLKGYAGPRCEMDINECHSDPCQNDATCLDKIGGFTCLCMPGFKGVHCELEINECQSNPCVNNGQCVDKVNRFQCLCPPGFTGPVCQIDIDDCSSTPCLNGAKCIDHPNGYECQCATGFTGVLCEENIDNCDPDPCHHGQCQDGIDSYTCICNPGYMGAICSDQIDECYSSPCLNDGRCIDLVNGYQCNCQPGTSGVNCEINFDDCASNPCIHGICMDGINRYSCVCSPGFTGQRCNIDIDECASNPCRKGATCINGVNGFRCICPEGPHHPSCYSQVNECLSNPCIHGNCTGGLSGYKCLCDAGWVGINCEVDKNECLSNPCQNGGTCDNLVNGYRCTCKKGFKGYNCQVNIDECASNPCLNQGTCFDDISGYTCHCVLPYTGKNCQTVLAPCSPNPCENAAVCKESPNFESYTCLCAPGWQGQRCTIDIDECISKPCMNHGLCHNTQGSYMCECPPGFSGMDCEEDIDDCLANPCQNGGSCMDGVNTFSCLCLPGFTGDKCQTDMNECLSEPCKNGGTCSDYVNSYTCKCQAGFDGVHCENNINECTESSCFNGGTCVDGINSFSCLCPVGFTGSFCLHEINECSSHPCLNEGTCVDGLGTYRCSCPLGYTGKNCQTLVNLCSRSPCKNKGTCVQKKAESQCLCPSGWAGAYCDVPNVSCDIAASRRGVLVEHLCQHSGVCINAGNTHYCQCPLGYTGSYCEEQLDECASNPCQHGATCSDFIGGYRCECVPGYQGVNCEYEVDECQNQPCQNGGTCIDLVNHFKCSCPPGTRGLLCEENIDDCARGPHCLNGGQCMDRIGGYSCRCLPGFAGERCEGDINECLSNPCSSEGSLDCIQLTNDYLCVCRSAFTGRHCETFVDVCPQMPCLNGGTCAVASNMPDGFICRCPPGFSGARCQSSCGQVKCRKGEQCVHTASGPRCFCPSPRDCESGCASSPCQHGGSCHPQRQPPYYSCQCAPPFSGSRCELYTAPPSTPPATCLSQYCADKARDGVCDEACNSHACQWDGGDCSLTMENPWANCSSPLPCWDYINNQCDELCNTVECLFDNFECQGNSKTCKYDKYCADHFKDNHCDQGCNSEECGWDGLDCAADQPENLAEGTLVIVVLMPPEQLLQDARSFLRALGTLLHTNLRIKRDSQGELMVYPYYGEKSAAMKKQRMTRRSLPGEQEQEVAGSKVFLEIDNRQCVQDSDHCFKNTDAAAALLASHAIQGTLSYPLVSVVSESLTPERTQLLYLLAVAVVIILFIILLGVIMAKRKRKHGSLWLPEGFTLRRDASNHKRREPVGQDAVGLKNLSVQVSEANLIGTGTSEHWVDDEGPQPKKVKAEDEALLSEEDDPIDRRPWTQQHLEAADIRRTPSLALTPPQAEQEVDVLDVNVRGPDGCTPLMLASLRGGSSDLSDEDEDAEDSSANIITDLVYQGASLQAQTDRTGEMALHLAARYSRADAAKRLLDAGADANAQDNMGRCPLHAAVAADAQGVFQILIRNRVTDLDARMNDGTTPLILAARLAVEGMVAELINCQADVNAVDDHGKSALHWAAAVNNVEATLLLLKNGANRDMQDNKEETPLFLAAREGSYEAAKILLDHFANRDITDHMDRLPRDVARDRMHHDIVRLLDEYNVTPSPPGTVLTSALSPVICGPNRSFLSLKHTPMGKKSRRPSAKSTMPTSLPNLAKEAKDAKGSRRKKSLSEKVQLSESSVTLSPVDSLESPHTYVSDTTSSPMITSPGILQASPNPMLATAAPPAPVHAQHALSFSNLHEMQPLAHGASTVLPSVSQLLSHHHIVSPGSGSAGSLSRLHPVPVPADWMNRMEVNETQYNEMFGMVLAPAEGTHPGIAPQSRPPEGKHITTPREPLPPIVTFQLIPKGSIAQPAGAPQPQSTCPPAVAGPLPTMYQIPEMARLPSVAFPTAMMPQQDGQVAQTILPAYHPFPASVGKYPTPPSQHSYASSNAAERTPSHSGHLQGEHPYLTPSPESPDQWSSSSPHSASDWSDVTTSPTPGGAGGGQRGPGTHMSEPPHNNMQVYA
# Chain of Torsin-1A-interacting protein 2 (Homo sapiens) (Q8NFQ8 whole entry, looked up): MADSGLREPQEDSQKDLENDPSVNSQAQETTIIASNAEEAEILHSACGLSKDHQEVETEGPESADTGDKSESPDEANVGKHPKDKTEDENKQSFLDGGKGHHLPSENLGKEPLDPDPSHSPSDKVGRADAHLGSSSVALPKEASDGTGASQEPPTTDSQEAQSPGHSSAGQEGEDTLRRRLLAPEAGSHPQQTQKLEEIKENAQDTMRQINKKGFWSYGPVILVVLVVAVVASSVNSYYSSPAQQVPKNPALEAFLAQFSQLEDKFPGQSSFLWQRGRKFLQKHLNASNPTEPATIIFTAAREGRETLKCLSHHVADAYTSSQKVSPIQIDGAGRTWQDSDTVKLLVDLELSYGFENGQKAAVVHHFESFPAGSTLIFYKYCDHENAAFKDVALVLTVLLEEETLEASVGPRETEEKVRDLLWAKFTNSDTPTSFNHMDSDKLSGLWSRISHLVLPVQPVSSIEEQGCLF
SMILES,composite z-score [1],composite z-score [2],composite z-score [3],composite z-score [4],composite z-score [5],composite z-score [6],composite z-score [7],z-score [8],composite z-score [9],composite z-score [10],composite z-score [11],z-score [12],z-score [13],z-score [14],composite z-score [15],z-score [16],composite z-score [17],composite z-score [18],composite z-score [19],composite z-score [20]
C=CC[C@@]12N=C(c3ccc(OCCCO)cc3)O[C@@H]1c1ccccc1N(CCC)C2=O,0.953,-0.0868,0.0528,0.288,0.381,0.984,1.21,2.39 (inactive),0.298,-0.0645,1.55,-1.01 (inactive),-2.42 (inactive),-0.71 (inactive),3.12,1.34 (inactive),0.219,0.916,1.07,-0.108
CN(C)CCCNC(=O)[C@@H]1c2ccccc2C(=O)N(Cc2ccccc2C(F)(F)F)[C@H]1c1ccc(CO)cc1,1,-0.335,-0.0416,-0.702,-1.03,1.01,-0.23,-1.28 (inactive),-0.0464,-0.149,0.986,0.0389 (inactive),-1.28 (inactive),-0.461 (inactive),0.767,1.53 (inactive),0.0518,-0.396,-0.704,-0.213
CN1C(=O)C2C(C1=O)C1C=C(CCCO)C2C(C2CC2)N1Cc1cccc(OC(F)(F)F)c1 (stereo not given),-0.143,-0.122,-0.13,-0.203,-0.254,2,1.3,-0.688 (inactive),0.0794,-0.242,1.34,-1.07 (inactive),-1.58 (inactive),-1.15 (inactive),3.17,0.179 (inactive),-0.224,-0.0767,0.203,-0.144
OCCCC1=CC(c2ccc(CN3CCCC3)cc2)N(Cc2cccc(OC(F)(F)F)c2)CC1 (stereo not given),0.373,0.134,-0.0853,0.0263,-0.546,0.0603,0.0735,0.372 (inactive),-0.176,-0.236,-0.688,-2.01 (inactive),-14.9 (active),-2.62 (inactive),0.203,-0.987 (inactive),0.0029,0.123,-0.752,-0.181
CCCCCCc1nc(-c2ccc(-c3ccc(Cl)c(Cl)c3)o2)cc2c1[Si](C(C)C)(C(C)C)OC2,0.0736,-0.207,-0.162,-0.632,-1.01,-0.14,0.262,1.25 (inactive),-0.634,-0.134,-0.849,-0.625 (inactive),-7.54 (inactive),3.66 (inactive),0.582,0.66 (inactive),-0.159,-0.561,-0.453,-0.257
C=CCN1C(=O)[C@]2(O[C@H](CCn3cc([C@H](O)c4ccccc4)nn3)[C@@H]([Si](C)(C)c3ccc(OC)cc3)[C@@H]2C)c2cc(NC(=O)c3ccc(OC)cc3)ccc21,-0.255,0.39,-0.112,0.141,0.603,0.0976,0.519,-2.62 (inactive),0.0019,0.0722,1.55,0.323 (inactive),-0.532 (inactive),0.567 (inactive),0.744,0.252 (inactive),0.0352,0.423,0.907,-0.152
